Whole data set: some 16,000 sequences, median “rpm ratio (pull-down/input)” near 0.94, cut for the highest 2% near 1.7. This is one part of a sample in which the highest values are shown more often than they occur.

For 32 sequences, binding signal results are on record in paper PMC12820563, “FoxP3 forms a head-to-head dimer in vivo and stabilizes its multimerization on adjacent microsatellites”.

This assay concerns the target T1, MBP-FoxP1dN (Mus musculus, UniProt P58462 326-579).
T1 sequence: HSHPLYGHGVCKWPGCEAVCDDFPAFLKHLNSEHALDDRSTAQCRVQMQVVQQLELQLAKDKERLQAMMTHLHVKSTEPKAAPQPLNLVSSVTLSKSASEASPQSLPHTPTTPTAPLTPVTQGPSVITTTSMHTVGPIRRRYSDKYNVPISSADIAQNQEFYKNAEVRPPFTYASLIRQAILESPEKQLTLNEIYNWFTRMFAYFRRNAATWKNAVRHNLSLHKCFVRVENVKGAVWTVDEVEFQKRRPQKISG
Kind of assay: PD-seq (MBP pull-down with sequencing); 20 mM Tris-HCl pH 7.5, 100 mM NaCl, 1.5 mM MgCl2, 0.4 uM protein, 0.1 uM dsDNA library, 30 min, room temperature, amylose pull-down; high values mean tight binding. The settings on record: protein: recombinant; tags: His6-MBP; chain copies: 2; dsDNA, one strand shown. The method, boiled down:
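Binding is the reads-per-million enrichment of pull-down relative to input, pooled across replicates. For this, 0.4 µM His6-MBP-tagged mouse FoxP3 or FoxP1 fragment lacking the N-terminus, made in E. coli, was incubated with 0.1 µM Klenow-filled double-stranded degenerate DNA library for 30 min at room temperature in Tris pH 7.5 buffer with NaCl and MgCl2. Complexes bound to amylose resin were washed three times before proteinase K released the DNA for PCR barcoding and Illumina sequencing.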
Take “GATGATTGTTCTCCCAGCTGATGAATTTGACTTGTCGAGTAAACAAATTTTCCTAATCTTTCTGTTCAAGCGCCATCTAC”: the binding signal was 0.82 RPM ratio (pull-down/input). The same measure for “GATGATTGTTCTCCCAGCTGATGAATTACGATCGTCGAGTAAACAAATTTTCCTAATCTTTCTGTTCAAGCGCCATCTAC”: 0.952 RPM ratio (pull-down/input); for “GATGATTGTTCTCCCAGCTGATGAATTATTTTAGTCGAGTAAACAAATTTTCCTAATCTTTCTGTTCAAGCGCCATCTAC”: 1.21 RPM ratio (pull-down/input). Regarding “GATGATTGTTCTCCCAGCTGATGAATTGTTTAGGTCGAGTAAACAAATTTTCCTAATCTTTCTGTTCAAGCGCCATCTAC”, the binding signal is 1.93 RPM ratio (pull-down/input). The same measure for “GATGATTGTTCTCCCAGCTGATGAATTGCAACAATCGAGTAAACAAATTTTCCTAATCTTTCTGTTCAAGCGCCATCTAC”: 1.91 RPM ratio (pull-down/input); for “GATGATTGTTCTCCCAGCTGATGAATTACTCCAATCGAGTAAACAAATTTTCCTAATCTTTCTGTTCAAGCGCCATCTAC”: 1.1 RPM ratio (pull-down/input); for “GATGATTGTTCTCCCAGCTGATGAATTAACACATTCGAGTAAACAAATTTTCCTAATCTTTCTGTTCAAGCGCCATCTAC”: 1.18 RPM ratio (pull-down/input). For the sequence “GATGATTGTTCTCCCAGCTGATGAATTGAGGCTGTCGAGTAAACAAATTTTCCTAATCTTTCTGTTCAAGCGCCATCTAC”, the binding signal is 0.891 RPM ratio (pull-down/input). As for “GATGATTGTTCTCCCAGCTGATGAATTTGATATGTCGAGTAAACAAATTTTCCTAATCTTTCTGTTCAAGCGCCATCTAC”, the binding signal is 1 RPM ratio (pull-down/input). As to “GATGATTGTTCTCCCAGCTGATGAATTAAATGCGTCGAGTAAACAAATTTTCCTAATCTTTCTGTTCAAGCGCCATCTAC”, the binding signal was 1.43 RPM ratio (pull-down/input). As for “GATGATTGTTCTCCCAGCTGATGAATTTGTTTATTCGAGTAAACAAATTTTCCTAATCTTTCTGTTCAAGCGCCATCTAC”, the binding signal is 2.89 RPM ratio (pull-down/input).

Regarding “GATGATTGTTCTCCCAGCTGATGAATTTCTAGCATCGAGTAAACAAATTTTCCTAATCTTTCTGTTCAAGCGCCATCTAC”, the binding signal was 1.06 RPM ratio (pull-down/input). With “GATGATTGTTCTCCCAGCTGATGAATTTGTCAAATCGAGTAAACAAATTTTCCTAATCTTTCTGTTCAAGCGCCATCTAC”, the binding signal was 1.17 RPM ratio (pull-down/input). The same measure for “GATGATTGTTCTCCCAGCTGATGAATTGACCGAGTCGAGTAAACAAATTTTCCTAATCTTTCTGTTCAAGCGCCATCTAC”: 0.835 RPM ratio (pull-down/input). “GATGATTGTTCTCCCAGCTGATGAATTCCGACCATCGAGTAAACAAATTTTCCTAATCTTTCTGTTCAAGCGCCATCTAC”: the binding signal was 0.869 RPM ratio (pull-down/input). With “GATGATTGTTCTCCCAGCTGATGAATTTGCGATCTCGAGTAAACAAATTTTCCTAATCTTTCTGTTCAAGCGCCATCTAC”, the binding signal was 0.924 RPM ratio (pull-down/input). Next, “GATGATTGTTCTCCCAGCTGATGAATTCCCCTCTTCGAGTAAACAAATTTTCCTAATCTTTCTGTTCAAGCGCCATCTAC”: 0.821 RPM ratio (pull-down/input).

Turning to “GATGATTGTTCTCCCAGCTGATGAATTTTATTTGTCGAGTAAACAAATTTTCCTAATCTTTCTGTTCAAGCGCCATCTAC”, the binding signal is 2.45 RPM ratio (pull-down/input). The same measure for “GATGATTGTTCTCCCAGCTGATGAATTCAATGAATCGAGTAAACAAATTTTCCTAATCTTTCTGTTCAAGCGCCATCTAC”: 0.93 RPM ratio (pull-down/input); for “GATGATTGTTCTCCCAGCTGATGAATTTGGGCCATCGAGTAAACAAATTTTCCTAATCTTTCTGTTCAAGCGCCATCTAC”: 0.878 RPM ratio (pull-down/input). As to “GATGATTGTTCTCCCAGCTGATGAATTTCAGTGTTCGAGTAAACAAATTTTCCTAATCTTTCTGTTCAAGCGCCATCTAC”, the binding signal was 0.983 RPM ratio (pull-down/input).

For the sequence “GATGATTGTTCTCCCAGCTGATGAATTGAGATGCTCGAGTAAACAAATTTTCCTAATCTTTCTGTTCAAGCGCCATCTAC”, the binding signal is 1.07 RPM ratio (pull-down/input). “GATGATTGTTCTCCCAGCTGATGAATTCGGACCGTCGAGTAAACAAATTTTCCTAATCTTTCTGTTCAAGCGCCATCTAC”: the binding signal was 0.773 RPM ratio (pull-down/input). As for “GATGATTGTTCTCCCAGCTGATGAATTACTTTGGTCGAGTAAACAAATTTTCCTAATCTTTCTGTTCAAGCGCCATCTAC”, the binding signal is 0.952 RPM ratio (pull-down/input). Regarding “GATGATTGTTCTCCCAGCTGATGAATTAGTTCTGTCGAGTAAACAAATTTTCCTAATCTTTCTGTTCAAGCGCCATCTAC”, the binding signal is 0.873 RPM ratio (pull-down/input). The same measure for “GATGATTGTTCTCCCAGCTGATGAATTCTGCGCGTCGAGTAAACAAATTTTCCTAATCTTTCTGTTCAAGCGCCATCTAC”: 0.978 RPM ratio (pull-down/input); for “GATGATTGTTCTCCCAGCTGATGAATTGGTGCATTCGAGTAAACAAATTTTCCTAATCTTTCTGTTCAAGCGCCATCTAC”: 1.35 RPM ratio (pull-down/input). On to “GATGATTGTTCTCCCAGCTGATGAATTGCTCTTATCGAGTAAACAAATTTTCCTAATCTTTCTGTTCAAGCGCCATCTAC”, for which the binding signal is 1.17 RPM ratio (pull-down/input).

For “GATGATTGTTCTCCCAGCTGATGAATTCTTTAGGTCGAGTAAACAAATTTTCCTAATCTTTCTGTTCAAGCGCCATCTAC”, the binding signal is 0.821 RPM ratio (pull-down/input). Next, “GATGATTGTTCTCCCAGCTGATGAATTTATATGATCGAGTAAACAAATTTTCCTAATCTTTCTGTTCAAGCGCCATCTAC”: 1.14 RPM ratio (pull-down/input); “GATGATTGTTCTCCCAGCTGATGAATTATTTCTTTCGAGTAAACAAATTTTCCTAATCTTTCTGTTCAAGCGCCATCTAC”: 1.17 RPM ratio (pull-down/input). The same measure for “GATGATTGTTCTCCCAGCTGATGAATTCTTCTGATCGAGTAAACAAATTTTCCTAATCTTTCTGTTCAAGCGCCATCTAC”: 0.96 RPM ratio (pull-down/input).
